Holding throughout (assay): glycan array binding signal (z-score within array); higher = stronger binding
Common to all, as to details: glycan notation: IUPAC condensed, linker removed

For assay [1], the system named is Glc(a1-4)Glc. The gist of the method:
(§1)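 Glycan array data were curated from 3228 arrays in the Consortium for Functional Glycomics database and kept only where the protein sequence was available. Glycan names were converted to IUPAC-condensed notation, and columns mapping to the same glycan were averaged. The binding signal is a within-array Z-score, averaged across arrays of the same protein sequence at different concentrations or buffers and across linkers. Negative Z-scores can be read as non-binding.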

The subject of assay [2] is GlcNAc(b1-2)Gal(b1-3)GalNAc. The essentials:
as §1

Assay [3] deals with GlcNAc(b1-2)[GlcNAc(b1-4)]Man(a1-3)[GlcNAc(b1-4)][GlcNAc(b1-2)[GlcNAc(b1-6)]Man(a1-6)]Man(b1-4)GlcNAc(b1-4)GlcNAc. The essentials: as §1
The test system of assay [4] is GlcA(b1-3)Gal. The gist of the method: as §1
The test system of assay [5] is GlcNAc(a1-3)Gal(b1-4)GlcNAc. The gist of the method: as §1
Assay [6] deals with GalNAc3S(b1-4)GlcNAc. The essentials: as §1
For assay [7], the system named is Glc(a1-4)Glc(a1-4)Glc(a1-4)Glc. The gist of the method:
as §1

Assay [8] concerns Glc(a1-6)Glc(a1-6)Glc. The essentials:
as §1

For assay [9], the system named is GlcNAc(a1-4)Gal(b1-4)GlcNAc(b1-3)Gal(b1-4)GlcNAc. The essentials:
as §1

Assay [10] relates to GlcNAc(b1-2)[GlcNAc(b1-4)]Man(a1-3)[GlcNAc(b1-2)Man(a1-6)]Man(b1-4)GlcNAc(b1-4)GlcNAc. The gist of the method: as §1
Assay [11] relates to GlcNAc(a1-4)Gal(b1-4)GalNAc. The gist of the method: as §1
In assay [12] the test system is GlcNAc(b1-2)Man(a1-3)[GlcNAc(b1-2)Man(a1-6)]Man(b1-4)GlcNAc(b1-4)[Fuc(a1-6)]GlcNAc. The essentials: as §1
Assay [13] has as its system Glc(b1-4)Glc. The essentials:
as §1

Assay [14] relates to Glc(b1-6)Glc. The gist of the method: as §1
Assay [15] relates to GlcA(b1-3)GlcNAc. The essentials:
as §1

Assay [16] has as its system GlcNAc(a1-4)Gal(b1-4)GlcNAc(b1-3)Gal(b1-4)[Fuc(a1-3)]GlcNAc(b1-3)Gal(b1-4)[Fuc(a1-3)]GlcNAc. The gist of the method:
as §1

Assay [17] deals with GlcA3S(b1-3)Gal(b1-4)GlcNAc(b1-2)Man. The essentials:
as §1

Assay [18] deals with GlcNAc(b1-2)Man(a1-3)[GlcNAc(b1-2)Man(a1-6)]Man(b1-4)GlcNAc(b1-4)GlcNAc. The essentials: as §1
Assay [19] has as its system GalNAc4S6S(b1-4)GlcNAc. The gist of the method:
as §1

For assay [20], the system named is GlcNAc(b1-2)Man(a1-3)[GlcNAc(b1-4)][GlcNAc(b1-2)Man(a1-6)]Man(b1-4)GlcNAc(b1-4)[Fuc(a1-6)]GlcNAc. The gist of the method: as §1

Only a selection was taken, and the strongest signals are over-represented in it overall.

On to “SiiE (Salmonella typhimurium), A0A0H3NVH0”, for which the figures for the “glycan array binding signal (z-score)” value in [1], in [2] and in assay [3] were -0.099, 0.158 and -1.05, respectively.
Regarding GspB (Streptococcus gordonii), Q939N5, the “glycan array binding signal (z-score)” value was -0.677 in assay [4] and 2.63 in assay [5].
With “AgI/II Vhelical-GFP (Streptococcus mutans)”, the “glycan array binding signal (z-score)” value is -0.11 in [6]; -0.13 in [7]; -0.269 in [8]; 1.06 in assay [9]; -0.187 in assay [10].
As for Epa22, the “glycan array binding signal (z-score)” value in assay [11] was -0.638; in [12], -0.14.
On to “SpGH101 (Streptococcus pneumoniae), Q8DR60”, for which the “glycan array binding signal (z-score)” value is -0.103 in assay [8]; -0.147 in [13]; -0.186 in [14]; -0.183 in [4]; 3.66 in assay [15].
With BambL (Burhholderia ambifaria), Q0B4G1, the “glycan array binding signal (z-score)” value in [5] is -0.316; in [9] it was -0.278; in assay [16], 0.185; in assay [12], 0.071; in assay [10], -0.291.
As for AgI/IIC123-GFP (Streptococcus mutans), the “glycan array binding signal (z-score)” value is 3.12 in [17] and -0.346 in assay [18].
Wza (Escherichia coli), P0A930: the “glycan array binding signal (z-score)” value in assay [16] worked out at 3.13.
As for LcI (Legionella pneumophila), the results for the “glycan array binding signal (z-score)” value in [19], in assay [20] and in assay [3] were -0.709, -0.447 and -0.477, respectively.

Values taken from the supplement of paper PMC8728848.
